Drawing on PubChem BioAssay AID602270 (The Scripps Research Institute Molecular Screening Center, 2012), this text covers activation for 16 molecules.

Each structure is given as a SMILES string. Some of the results follow. Values without a mark were called inactive. Calls of active or inactive are those of the source. Cut-off read from the data, not from the text of the source: active = activation above about 4%; inactive = the rest.

This test concerns Methionine sulfoxide reductase A (Bos taurus). Briefly: methionine sulfoxide reductase A activation – biochemical, absorbance, bovine, HTS, confirmation (AID 602270).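 Note: enzyme coupled to thioredoxin and thioredoxin reductase with NADPH; 0% = vehicle wells and 100% = reference activator wells.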 As to conditions: purified bovine MsrA, absorbance read-out; at 10.6 µM; hits give high values.
`CN(C)S(=O)(=O)c1ccc(NC(=O)COC(=O)c2n[nH]c3ccccc23)cc1`: the activation was 1.95%.
As to `O=C(OCC(=O)N1CCN(c2ccccc2)CC1)c1ccc([N+](=O)[O-])s1`, the activation was 3.98% (active).
To `Cc1ccc(S(=O)(=O)n2nc(OC(=O)C(C)(C)C)cc2N)cc1` belongs -1.8%.
The value for `CCc1ccc(NC(=O)CSc2nnc(-c3cnccn3)n2Cc2ccco2)cc1` was -1.98%; that for `CC1=NNC(=O)C1CCC(=O)N/N=C(\C)c1ccc(Cl)cc1` (stereo unspecified) was -3.34%.
For the molecule `O=C(O)c1ccccc1-c1ccccc1C(=O)Nc1cccc2ccccc12`, the activation is -1.68%.
As for `Cc1ccc(C)c(NC(=O)CSc2nnc(Cc3cccn3C)n2-c2ccc(F)cc2)c1`, the activation was 2.75%.
On to `O=C(Cc1ccc(NC(=O)C2CCCN(C(=O)C3CCCCC3)C2)cc1)Nc1cccc(C(=O)N2CCCCC2)c1` (stereo unspecified), for which the activation was -3.28%.
Take `COc1ccccc1-n1cn[nH]c1=S`: the activation is -0.06%.
The value for `O=C(CSc1n[nH]c(-c2cccs2)n1)N1CCCCC1` was -1.33%.
The value for `CCN(CC(=O)Nc1ccccc1OC)C(=O)CC1CC2CCC1C2` (stereo unspecified) was 0.76%.
Regarding `S=c1[nH]nc(NCCc2ccccc2)s1`, the activation was 7.45% (active).
Turning to `COc1cc(OC)c(C(=O)NCc2ccc3c(c2)OCO3)cc1OC`, the activation was 2.87%.
On to `Cn1nnnc1SCC(=O)N1CCN(Cc2ccccc2)CC1`, for which the activation was -1.94%.
To `NC1=CC(=O)C(=O)c2cccnc21` belongs 5.78% (active); to `O=C(c1ccco1)N1CCN(Cc2cccc(C(F)(F)F)c2)CC1`, -0.28%.
